Source: PubChem BioAssay AID493085 (Broad Institute, 2011)
About 360 (15%) of roughly 2,400 compounds were called active. Not shown: some 5% with an inconclusive outcome.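 The calls were made as follows: active = falling-signal curve with half-maximal concentration at or below ten times the top tested dose; inconclusive = flat fit at 30 to 70% inhibition, or poor fit; inactive = signal rise, flat within 30%, or potency beyond limit.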 These entries were drawn from the full list. Potency and affinity values are given separately.

Test: dox-induced RFP signal loss in R4-3T3 cells – cell-based, NIH3T3 R4, HSE-GFP and Tet-On RFP, cherry-pick, set 3, dose response (AID 493085);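 also: cells heat shocked 2 h at 42 °C with doxycycline to induce reporters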
Conditions: NIH3T3 R4 HSE-GFP/Tet-RFP reporter, fluorescence, 48 h; series mostly up to 19.5 µM

outcome, inactive:
CCOc1c(C)cc(S(=O)(=O)NCc2cccnc2)c(C)c1C
Cc1ccc(C(=O)Nc2ccc(C(=O)O)cc2NC(=O)c2ccc(C)cc2)cc1
COc1ccc(C(=O)Nc2ccc(OCc3ccccc3)cc2)cc1[N+](=O)[O-]
CCOc1ccc(OCc2cccc(C(=O)O)c2)cc1
CCCCN(C)C(=O)CCC(=O)Nc1ccc2nc(N3CCN(C)CC3)cc(C)c2c1
CC(C)CC(NC(=O)C1CCCN1C(=O)[C@@H](C)NC(=O)OCc1ccccc1)C(=O)NCC(N)=O (stereo partly specified)
CC(=O)c1ccc(NC(=O)C(C)n2nc(-c3ccccc3)c3cc(Cl)ccc32)cc1 (stereo unspecified)
CC1Cc2ccccc2N1C(=O)C12CCC(C)(C(=O)C1)C2(C)C (stereo unspecified)
O=S(=O)(/N=C(/c1ccccc1Cl)N1CCOCC1)c1ccccc1
O=C(c1cc(Cl)ccc1Cl)N1CCOCC1
COc1cc(SC)ccc1C(=O)NCC1CCCO1 (stereo unspecified)
COCC(C)NC(=O)c1ccc2nc(-c3ccccc3)c(-c3ccccc3)nc2c1 (stereo unspecified)
CCn1cc(S(=O)(=O)Nc2ccc3c(c2)OCCO3)cn1
Cc1nc(SCC(=O)NCC2CCCO2)[nH]c(=O)c1C (stereo unspecified)
O=C(N1CCCCC1)N1CCN(S(=O)(=O)c2ccccc2)CC1
O=C(Cc1ccccc1F)Nc1ccc(S(=O)(=O)N2CCCCC2)cc1
C=CCNC(=S)Nc1sc2c(c1C#N)CCCC2
CCOc1ccc(NC(=S)N(CCc2ccncc2)C(C)C)cc1
Cc1ccc([N+](=O)[O-])c(OCCCN2CCC(Cc3ccccc3)CC2)c1
COc1cc(NC(=O)Cn2ncc(Cl)c(Cl)c2=O)c(C)cc1[N+](=O)[O-]
O=C(OCn1ncc(Cl)c(Cl)c1=O)c1ccccc1Cl
CCCNC(=O)NC1C(NC(=O)NCCC)N(C)C(=O)N1C (stereo unspecified)
CCc1ccc(NC(=O)C2C3CCC(O3)C2C(=O)O)cc1 (stereo unspecified)
Cc1ccc(S(=O)(=O)N(C)c2ccccc2C(=O)NC2CCCC2)cc1
S=c1[nH]nc(-c2cnccn2)n1-c1ccccc1
Cc1ccc(NC(=O)COC(=O)Cn2cnc3ccccc32)cc1S(=O)(=O)N(C)C
O=C(Nc1ccc2[nH]ncc2c1)c1ccccc1Cl
O=C(O)c1ccc(N/N=C/c2ccc(OC(=O)c3ccccc3Cl)cc2)cc1
CC(C)c1ccc(/C=N/Nc2ccc(C(=O)O)cc2)cc1
N#C/C(=C\Nc1ccc2cn[nH]c2c1)c1nc(-c2ccccc2)cs1
CCOC(=O)c1ccc(Cl)c(NC(=O)c2cccnc2)c1
CCc1ccc(NC(=O)CSc2ccc(-c3cccnc3)nn2)cc1
O=C(NC(=S)Nc1ccc2oc(=O)ccc2c1)c1cc2ccccc2o1
Cc1ccc(NC(=O)c2cc(NC(=O)c3ccco3)ccc2N2CCOCC2)cc1
O=c1c2c3c(sc2nc(NCCOCCO)n1Cc1ccco1)CCCCC3
COc1ccc(NC(=O)c2cc3cc(OC)ccc3oc2=N)cc1
COc1cccc(/C=C/C(=O)NCc2ccc3c(c2)OCO3)c1
Cc1cccc(NC(=O)c2sc(-c3ccccc3)nc2-c2ccc([N+](=O)[O-])cc2)c1
CCOC(=O)/C(C#N)=C/c1cc(C)n(-c2ccccc2)c1C
OC1(c2ccc(Br)cc2)CCN(Cc2cccc(Br)c2)CC1
Cn1ccnc1SCC(=O)N(C1CCCCC1)C1CCCCC1
COc1cc(C(=O)N(C)C2CCCN(Cc3ccccc3F)C2)cc(OC)c1OC (stereo unspecified)
CS(=O)(=O)N(CC(=O)O)c1ccc(C23CC4CC(CC(C4)C2)C3)cc1
O=C(CCC1CCCNC1)c1ccccc1 (stereo unspecified)
CC(=O)c1cnn(-c2c(Cl)cc(Cl)cc2Cl)c1C
CC(C)Oc1ccc(C(=O)O)cc1
NC(=O)c1ccsc1NC(=O)C1CCCCC1
COC(=O)c1cccc(N2C(=O)C3CC=CCC3C2=O)c1 (stereo unspecified)
O=C(N/N=C/c1ccc(F)cc1)c1ccc(OCc2ccccc2)cc1
COc1ccc(C(=O)Nc2ccccc2C(=O)N/N=C/c2ccc(O)c(OC)c2)cc1
O=C(N/N=C/c1cc([N+](=O)[O-])ccc1O)c1ccncc1
CCOc1cc(N2CCOCC2)c(OCC)cc1NC(=O)c1cc(-c2ccco2)nc2ccccc12
COC(=O)[C@H](C)NC(=O)NCCC1=CCCCC1
Cc1ccc(C(=O)/C=C/Nc2ccccn2)cc1
COC(=O)c1nn(-c2cccc(C(F)(F)F)c2)c(=O)cc1Sc1ccccn1
CCCCOc1ccc(C2C(=O)N(C3CCCCC3)CC(=O)N2CC2CCCO2)cc1 (stereo unspecified)
CCOC(=O)c1c(C)[nH]c(C2=NNC(=Nc3cccc(Cl)c3)SC2)c1C
CC(C)(C)N=C1NN=C(c2ccc(Cl)cc2)CS1
CC(C)(C)c1ccccc1NC(=O)NC1CCN(Cc2c(F)cccc2Cl)CC1
COc1ccccc1NC1=C(Cl)C(=O)N(C2CCCCC2)C1=O
CCOC(=O)Cc1csc(NC(=O)c2sc3nc4ccc(CC)cc4cc3c2N)n1
O=C1c2ccccc2C(O)N1c1ccccc1 (stereo unspecified)
Cc1ccnc(N2CCCC(C(=O)NCc3cccs3)C2)n1 (stereo unspecified)
O=C(O)CCn1cc(/C=C2\NC(=S)N(c3ccccc3)C2=O)c(-c2ccc(Br)cc2)n1
Cc1noc(C)c1COc1ccc(C(=O)OCC(=O)Nc2c(C)n(C)n(-c3ccccc3)c2=O)cc1
COc1cccc(CNc2ccc(S(N)(=O)=O)cc2)c1OC
COc1cc(/C=C/c2nc(N)nc(-c3ccccc3O)n2)cc(OC)c1OC
CN=c1scc(-c2ccccc2F)n1/N=C/c1ccc[nH]1
Cc1cc(C)c(NC(=O)CSc2nnc(-c3ccncc3)n2Cc2ccco2)c(Cl)c1
CCOc1ccc(NCc2nnc(SCc3ccccc3Cl)n2-c2ccccc2)cc1
CCc1ccccc1-n1c(SCC(=O)Nc2ccc3c(c2)OCCO3)nc2[nH]ncc2c1=O
